Source: PubChem BioAssay AID1117319 (Southern Research Institute, 2015)
Values joined by “and” are separate entries in the source; they are usually repeats but may differ in a detail not shown here. Identical values can stand only once. Screen size: about 260,000 compounds; about 1,500 (0.58%) were called active. Not shown: some 5% with an inconclusive outcome.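 The calls were made as follows: active = inhibition above a set limit at one or more doses, reproduced on every date tested; inconclusive = results disagree between test dates, or hit never tested in dose response; inactive = the rest.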 A selection follows. Measured potencies and affinities stand elsewhere.

Target: Virion infectivity factor (Human immunodeficiency virus type 1 group M subtype B (isolate BH10)) + Virion infectivity factor (Human immunodeficiency virus type 1 group M subtype B (isolate BRU/LAI)) + Virion infectivity factor (Human immunodeficiency virus type 1 group M subtype B (isolate PCV12)) + Virion infectivity factor (Human immunodeficiency virus type 1 group M subtype B (isolate HXB2)) + DNA dC->dU-editing enzyme APOBEC-3G (Homo sapiens) (UniProt P69720+P69721+P69722+P69723+Q9HC16)
Assay: HIV-1 Vif–A3G interaction blockers – biochemical, TR-FRET, GST-Vif 1-94, biotin-A3G peptide, dose response retest, primary screen (AID 1117319);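 also: Vif residues 1-94 fused to GST binding biotinylated APOBEC3G peptide 110-148; 0% = full assay without inhibitor and 100% = GST in place of GST-Vif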
Conditions: TR-FRET GST-Vif / biotin-A3G peptide binding; active compounds read high

inhibition, inactive:
CC1=C(C(=O)Nc2ccccc2)C(c2ccco2)NC(=S)N1 (stereo not given) -0.58%, CC1=C(C(=O)Nc2ccccc2)C(c2ccco2)NC(=O)N1 (stereo not given) -0.31%, N#C/C(=C\c1cccs1)C(=O)N1CCOCC1 4.24%, CCOc1ccc(-n2cc(C(=O)NCCOC)c3cc(OC)c(OC)cc3c2=O)cc1 -0.11%, CC1=CCC2C(=O)N(c3ccc4ccccc4n3)C(=O)C2C1 (stereo not given) 3.04%, O=C(COC(=O)c1n[nH]c(=O)c2ccccc12)c1ccc(Cl)cc1 -6%, COc1ccc([C@H]2CC(=O)c3c(O)cc(O)cc3O2)cc1O 9.99%, COc1cc(C2CC(=O)c3c(O)cc(O)cc3O2)ccc1O (stereo not given) 9.19%, Cc1nnc(SCc2cc([N+](=O)[O-])cc3c2OCOC3)n(N)c1=O 20.5%, O=[N+]([O-])c1cc2c(c(CSc3ncccn3)c1)OCOC2 1.34%, COc1ccc(CCNC(=O)COc2coc(CN3c4ccccc4CC3C)cc2=O)cc1OC (stereo not given) 3.96%, CCOC(=O)c1oc2ccc(/C=N/O)c(Cl)c2c1C -0.46%, CC1CN(C(=O)COC(=O)c2cnc(Cl)c(Cl)c2)CC(C)O1 (stereo not given) -12.2%, Nc1ncnc2c1ncn2[C@@H]1O[C@H](CNC(=O)[C@@H]2C[C@H](F)CN2)[C@@H](O)[C@H]1O -0.68%, COc1cccc(CNc2ccc(F)c([N+](=O)[O-])c2)c1O -12%, COCCCn1c(=NC(=O)c2ccncc2)c(C#N)cc2c(=O)n3cccc(C)c3nc21 3.9% and 7.65%, CCCCn1c(=NC(=O)c2ccc3c(c2)OCO3)c(C#N)cc2c(=O)n3cccc(C)c3nc21 6.53%, O=C(c1cccc(S(=O)(=O)N2CCc3ccccc32)c1)N1CCN(c2ccccn2)CC1 -7.91%, Cc1cnc(C(=O)OCC(=O)Nc2cc(-c3cc(C)c(C)cc3C)nn2-c2ccccc2)cn1 3.14%, COc1ccccc1-n1c(-c2cc(-c3ccc(F)cc3)n[nH]2)n[nH]c1=S 0.73%, COc1ccccc1-n1c(-c2ccco2)n[nH]c1=S -2.63%, S=c1[nH]nc(-c2cc(-c3ccco3)[nH]n2)n1-c1cccc2ccccc12 16.8%, S=c1[nH]nc(-c2cc(-c3ccco3)[nH]n2)n1-c1ccccc1 4.55%, Cc1cc2c(cc1C)NC1=C(N2)OC(c2cccc(O)c2)C1=O (stereo not given) 5.24%, NS(=O)(=O)c1ccc(CCNC(=O)CSc2ccsc2[N+](=O)[O-])cc1 4.39%, CC(=O)N1CCN(C(=O)CCNC(=O)c2ccc(Br)cc2)CC1 0.92%, CCN1CCN(c2nc3ccccn3c(=O)c2/C=C(\C#N)S(=O)(=O)c2ccccc2)CC1 -0.55%, COC(=O)c1ccc(C(=O)NN)cc1 -8.26%, Cc1cccc(NC(=O)Cc2ccc(F)cc2)c1 -2.86%, Cc1ccc(NC(=O)CCc2nc(-c3cccs3)no2)c(Br)c1 0.83%, C(=C\c1ccc2ccccc2n1)/c1ccccc1 10.9%, Fc1ccccc1/C=C/c1ccc2ccccc2n1 1.57%, Cc1c(N(C)C)nc2ccccc2c1N -3.71%, CN(C)c1c2ccccc2nc2c(F)c(F)c(F)c(F)c12 -2.85%, CNC(=O)COc1coc(CN2CCN(c3cccc(Cl)c3)CC2)cc1=O 6.04%, CCOC(=O)N/N=C(/c1ccccc1)C1CCCCC1 -4.75%, CCOc1ccccc1OCC(=O)NC1CCCCC1 -0.58%, CCN(C(=O)COC(=O)/C=C/c1cnc2ccccc2n1)c1ccccc1 -2.53%, CCOCC(=O)OCC(=O)Nc1cc(OC)c([N+](=O)[O-])cc1C 7.7%, COc1cccc(-c2nnc(SCC(=O)Nc3cc(C)ccc3OC)n2N)c1 3.89%, CCn1cc[n+](C)c1P(c1ccccc1)c1ccccc1 3.82%, COCCCn1c(=O)c2sccc2n2c(CCCC(=O)NCc3ccccc3OC)nnc12 -3.09%, Cc1ccc([N+](=O)[O-])cc1S(=O)(=O)Nc1cccc(S(=O)(=O)NC2=NCCC2)c1 3.32%, O=[N+]([O-])c1ccc(Cl)c(S(=O)(=O)NC2=NCCC2)c1 -7.04%, CC1(C)CC(=O)C=C(c2n[nH]nc2-c2ccc(F)c(F)c2)C1 -13.9%, CCOC(=O)c1cc(-c2ccc(OC)cc2OC)nn1-c1ccc(C(=O)O)cc1 4.72%, CN1CCc2c(sc(NC(=O)c3ccc(S(=O)(=O)N4CCOCC4)cc3)c2C(N)=O)C1 18.7%, CC(C)N1CCc2c(sc(NC(=O)c3ccc(S(=O)(=O)N4CCOCC4)cc3)c2C(N)=O)C1 -2.18%, Cc1c(C(=O)N(C)Cc2nc3ccccc3c(=O)[nH]2)oc2ccccc12 -2.36%, Cc1ccc(NC2=CC(=O)CC(c3ccco3)C2)c(N)c1 (stereo not given) 23.3%, Cc1ccc(C2CC(=O)C=C(NCC(C)C)C2)cc1 (stereo not given) 3.68%, O=C1C=C(Nc2ccc(Cl)cc2Cl)CC(c2ccco2)C1 (stereo not given) 2.86%, O=C1C=C(NCc2ccc(Cl)cc2)CC(c2ccco2)C1 (stereo not given) 32.3%, Cc1ccnc(NC(=O)c2ccc3c(c2)OCO3)c1 4.65%, Cc1cc(C)c2c(c1)/C(=N\N=c1\sc3ccccc3n1C)C(=O)N2 0.52%, Cc1cccc2c1NC(=O)C2=O 32.4%, COc1ccc(OC)c(NC(=O)CCN2CCN(C)CC2)c1 2.28%, COc1ccc(OC)c(NC(=O)CCN2CCCCC2)c1 -3.02%, N#Cc1cccc(NC(=O)CSc2nnc(-c3n[nH]c4ccccc34)o2)c1 -4.45%, Cc1cccc(-n2nnnc2SCC(=O)c2cc(C)n(CC3CCCO3)c2C)c1 (stereo not given) 22.8%, CCCn1c(C)cc(C(=O)CN2C(=O)c3ccccc3S2(=O)=O)c1C 0.72%, CCn1c(C)cc(C(=O)CN2C(=O)c3ccccc3S2(=O)=O)c1C 6.44%, Cc1ccc(-n2nnnc2SCC(=O)c2cc(C)n(CC3CCCO3)c2C)cc1 (stereo not given) -3.58%, Cc1cc(C(=O)COC(=O)c2ccccc2Br)c(C)n1CC1CCCO1 (stereo not given) 30.3%, Cc1cc(C(=O)COC(=O)c2ccccc2O)c(C)n1CC1CCCO1 (stereo not given) -14.1%
